From PubChem BioAssay
D2 ag-1: D2 dopamine receptor (human) agonism. P14416. HEK293 T-REx D2 cells, calcium flux agonist mode. activation, % at 2 µM. hit rate 0.53% among 340,000;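 active = activation over 3 SD above normal in the single-dose calcium agonist read, cut at about 30% in these data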; also: 0% is about no effect
Target sequence (P14416 whole entry, looked up): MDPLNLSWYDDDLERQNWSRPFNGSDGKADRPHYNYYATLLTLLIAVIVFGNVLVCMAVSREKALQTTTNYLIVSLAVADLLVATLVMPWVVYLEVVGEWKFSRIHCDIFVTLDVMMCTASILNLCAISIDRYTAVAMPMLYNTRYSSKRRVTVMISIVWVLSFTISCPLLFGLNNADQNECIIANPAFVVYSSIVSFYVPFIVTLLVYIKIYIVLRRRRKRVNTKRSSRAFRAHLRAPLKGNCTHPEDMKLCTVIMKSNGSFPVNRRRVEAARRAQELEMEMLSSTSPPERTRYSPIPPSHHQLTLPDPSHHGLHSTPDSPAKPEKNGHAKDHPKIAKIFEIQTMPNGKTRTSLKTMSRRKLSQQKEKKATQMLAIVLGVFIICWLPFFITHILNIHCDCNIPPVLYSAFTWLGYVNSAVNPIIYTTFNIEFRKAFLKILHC
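Tetracycline-induced HEK293 T-REx cells with force-coupled D2 receptor, plated overnight at 30 C, loaded with no-wash calcium dye. After a 10 s baseline, compound was pin-added and calcium flux read kinetically for 180 s; calcium rises flagged agonists.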
D2 PAM-1: positive allosteric modulators of human D2 dopamine receptor. DiscoveRx D2 beta-arrestin cells, luminescence, 90 min; 100% = 57 uM dopamine signal. potentiation, % (concentration not given with the values). AID 624464. hit rate 0.23% among 360,000. P14416; in the data active = potentiation above about 50%; inconclusive = mostly about 30% to 49%
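PathHunter D2 cells, attached overnight at 37 deg C, received compound in DMSO plus dopamine at EC20 (50 nM final) for 90 min at 37 deg C. Beta-arrestin recruitment was read as luminescence after 1 h with detection reagent at ambient temperature.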
D2 ag-2: human D2 receptor agonism in beta-arrestin assay. P14416. DiscoveRx PathHunter D2 beta-arrestin, luminescence, 90 min; 100% = 57 uM dopamine signal. activation, % (no concentration beside the values). hit rate 0.084% among 360,000; in the data active = activation above about 40%; inconclusive = between about 15% and that limit
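DiscoveRx PathHunter D2 beta-arrestin cells (2,100/well) attached overnight, then compound-stimulated 90 min at 37 C in HBSS/10 mM HEPES/0.1% Tween-20 buffer; beta-galactosidase complementation read by luminescence after 1 h at ambient temperature. Dopamine 57 uM final (EC100) as control.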
D2 antag: D2 dopamine receptor (human) antagonism; inhibition, % at 10 µM; P14416; HEK293 TREx D2 cells, calcium flux, dopamine EC80; hit rate 2% among 340,000; AID 485344; in the data active = inhibition above about 30%; inactive = below that, where a call was filed; also: 0% is about no effect
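Tetracycline-induced HEK293 T-REx cells expressing D2 force-coupled to calcium signalling were dye-loaded, exposed to compound for 180 s, then challenged with an EC80 of dopamine; calcium flux was followed kinetically for a further 180 s.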
D2 PAM-2: D2 dopamine receptor (human) potentiation. AID 485347. hit rate 0.34% among 340,000. P14416. HEK293 T-REx D2, calcium flux, EC20 dopamine potentiation. potentiation, % at 10 µM;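 active = potentiation over 3 SD above the plate norm, cut at about 30% in these data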; also: 0% is about no effect
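Potentiation of an EC20 dopamine calcium response measured kinetically over 180 s, after a preceding 180 s compound-only read flagging agonists. Cells: inducible Hek293 Trex D2 line, 4000/well, cultured overnight at 30 C before dye loading.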
Numbers without * were called inactive; ? = inconclusive; . = no result given. This is a sample that favours compounds with a hit; in the whole collection about 2.4% have one here.

SMILES | D2 ag-1 | D2 PAM-1 | D2 ag-2 | D2 antag | D2 PAM-2
CCN1CCN(CCC(=O)Nc2ccccc2OC)CC1 | -1 | -16 | -2 | -5 | 1
COc1ccc(-c2nnc(SCCC(=O)O)n2C)cc1OC | 0 | -9 | 1 | 34* | 9
COc1ccc(Nc2ncnc3c2cnn3C)c(OC)c1 | 0 | . | . | . | -10
CCN(CC)CCNC(=O)c1cc2cc(Br)ccc2s1 | -1 | -15 | 0 | 50* | -5
CC1CN(CCCCN2C(=O)c3ccccc3C2=O)CC(C)O1 (centres undefined) | 2 | -11 | -1 | 40* | 3
Cc1ccc(NC(=O)N2CCN(c3ncccc3C(F)(F)F)CC2)cc1 | 0 | -28 | -2 | 37* | -13
CCOc1ccc(Cn2nnc(C(=O)Nc3cccc(SC)c3)c2N)cc1 | 3 | . | . | . | -1
COc1ccc(C(=O)c2ccc(OC)c(OC)c2)cc1OC | 0 | -2 | -2 | -7 | -8
COc1cc(CCC(=O)Nc2cccc(S(=O)(=O)N(C)C)c2)cc(OC)c1OC | 0 | -5 | -3 | 39* | 5
CCOc1ccc(CCNC(=O)C2CCN(c3ncnc4c3nc3n4CCCCC3)CC2)cc1 | -1 | . | . | . | -3
O=C(c1ccc(Br)o1)N1CCC(Cc2ccccc2)CC1 | -1 | -14 | -4 | 49* | 8
c1ccc(-c2ccccc2OCCOCCN2CCNCC2)cc1 | 1 | -14 | -2 | -30 | -25
O=[N+]([O-])c1cc([N+](=O)[O-])c(Oc2cccnc2Br)cc1NN1CCCCC1 | 0 | 4 | 1 | 35* | -4
C=Cc1ccc(Cn2c(=O)n(-c3cccc(Cl)c3)c(=O)c3c4c(sc32)CN(C(C)=O)CC4)cc1 | 0 | . | . | . | 3
COc1ccc(NC(=O)COC(=O)Cn2cnc3ccccc3c2=O)cc1OC | 1 | -6 | -2 | -11 | 0
COC(=O)[C@@H]1[C@H]2C[C@H]3c4[nH]c5ccccc5c4CCN3C[C@@H]2CC[C@@H]1O | 0 | -34 | -3 | 58* | -25
CCn1cc(C(=O)O)c(=O)c2cc(F)c(N/N=C/c3ccccc3[N+](=O)[O-])cc21 | 7 | -2 | 1 | 30* | -21
CCOc1cc(/C=N/NC(=O)c2nnn(-c3nonc3N)c2C)ccc1OCc1ccc(F)cc1 | 1 | 1 | 8 | -7 | 9
COc1ccc(-n2c(-c3ccc(Br)cc3)n[nH]c2=S)cc1 | 0 | -4 | -3 | 31* | -8
C=C(C)C(=O)Nc1cccc(C2=NOC3(C2)C[C@@H](C(N)=O)N(C(=O)c2cc([N+](=O)[O-])cc([N+](=O)[O-])c2)C3)c1 (some centres undefined) | 0 | 84* | 12 | -14 | 11
COc1ccc(CC(=O)N/N=C(\C)c2cccc(NC(=O)C3CC3)c2)cc1 | -1 | -18 | -3 | -3 | 4
Nc1ccc2oc(CCc3ccccc3)nc2c1 | 0 | ? | -1 | 38* | 2
COc1ccc(N(Cc2cc3cccc(C)c3[nH]c2=O)C(=O)c2cccc(Cl)c2)cc1 | -1 | . | . | . | 10
Cc1cccc2sc(NNC(=O)C3COc4ccccc4O3)nc12 (centres undefined) | -1 | 5 | 7 | 10 | -2
Cc1ccc(-c2c3c(=O)n(C)c(=O)n(C)c3c3c(C(F)(F)F)nc4ccccc4n23)cc1 | 0 | . | . | . | 5
SMILES | D2 ag-1 | D2 PAM-1 | D2 ag-2 | D2 antag | D2 PAM-2
COc1ccc(-n2c(SCC(=O)NCc3ccccc3)nc3n[nH]c(C)c3c2=N)cc1 | 2 | . | . | . | -6
COc1cc(NC(=O)c2sc3ncn(CC(=O)N4CCCCC4C)c(=O)c3c2C)cc(OC)c1OC (centres undefined) | . | -6 | -1 | . | .
CN=c1scc(-c2ccccc2F)n1/N=C/c1ccc(O)c(O)c1O | 0 | 173* | 180* | 0 | 2
O=C(Cc1cccs1)Nc1ccc(NC(=O)c2ccco2)cc1 | 0 | 1 | 2 | 31* | -11
CCC(=O)N1CCc2cc(CNC(=O)c3ccccc3C)ccc21 | 1 | . | . | . | 10
COc1ccc(-c2noc(N3CCC(C(=O)NCc4ccccc4Cl)CC3)n2)cc1 | 1 | -3 | -2 | 48* | 14
CC1(NC(=O)c2cccc(S(=O)(=O)N3CCCc4ccccc43)c2)CCS(=O)(=O)C1 (centres undefined) | 0 | 10 | -1 | -40 | -1
O=C(Nc1cc(-c2ccccc2)cs1)c1ccco1 | -1 | 2 | -1 | 31* | 1
